The source of these data is PubChem BioAssay (Tox21).

Assay [1] can be described thus: qHTS assay to identify aromatase inhibitors - cell viability counter screen (AID 743084).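 Further: cells stimulated with testosterone during compound exposure; nearly all actives have a fitted effect of over 55% in size.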 Further: potency means the concentration at half of the fitted maximal effect. Background: Quantitative high-throughput screening tests each substance at several concentrations.
Assay [2] concerns the target Aryl hydrocarbon receptor (Homo sapiens) (UniProt P35869). In words: qHTS assay to identify small molecule that activate the aryl hydrocarbon receptor (AhR) signaling pathway (AID 743085). Further: nearly all actives have a fitted effect of over 15% in size. Further: potency means the concentration at half of the fitted maximal effect.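 On activation: HG2L7.5c1 human HepG2 liver cells with stably integrated DRE-driven firefly reporter; series mostly up to about 70 µM.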 An outline of the steps: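 Steps: seed HepG2-AhR-luc cells; allow 5 h at 37C; pin-transfer test compound or vehicle; incubate 24 h at 37C; add viability dye (30 min, 37C) and read fluorescence; add luciferase substrate (30 min, RT) and read luminescence.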

Assay [3] is described as follows: qHTS assay to identify small molecule that activate the aryl hydrocarbon receptor (AhR) signaling pathway - cell viability counter screen (AID 743086).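 Further: HepG2 liver cells carrying the AhR DRE luciferase reporter; series mostly up to about 70 µM; nearly all actives have a fitted effect of over 45% in size.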 Summed up: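 HepG2-AhR-luc (HG2L7.5c1) cells, 4000/well, were preincubated 5 h at 37C, exposed to compound in qHTS format for 24 hr at 37C, then given CellTiter-Fluor for 30 min; viability was read as fluorescence in the reporter wells.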

The target in assay [4] is Peroxisome proliferator-activated receptor gamma (Homo sapiens) (UniProt P37231). Put plainly: qHTS assay to identify small molecule agonists of the peroxisome proliferator-activated receptor gamma (PPARg) signaling pathway (AID 743094; active means well fitted activation curve with a large enough effect in the signal ratio in the repeat runs, not every such curve was filed as active; the % refers to the signal ratio). An outline of the steps: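 Cells from the PPARg UAS-bla HEK293H line are plated and incubated 5 h at 37C. Compounds in DMSO are pinned in and left 17 h at 37C. LiveBLAzer B/G substrate is then added for 1 h at room temperature before fluorescence is measured.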
Peroxisome proliferator-activated receptor gamma (Homo sapiens), sequence (P37231 whole entry, looked up): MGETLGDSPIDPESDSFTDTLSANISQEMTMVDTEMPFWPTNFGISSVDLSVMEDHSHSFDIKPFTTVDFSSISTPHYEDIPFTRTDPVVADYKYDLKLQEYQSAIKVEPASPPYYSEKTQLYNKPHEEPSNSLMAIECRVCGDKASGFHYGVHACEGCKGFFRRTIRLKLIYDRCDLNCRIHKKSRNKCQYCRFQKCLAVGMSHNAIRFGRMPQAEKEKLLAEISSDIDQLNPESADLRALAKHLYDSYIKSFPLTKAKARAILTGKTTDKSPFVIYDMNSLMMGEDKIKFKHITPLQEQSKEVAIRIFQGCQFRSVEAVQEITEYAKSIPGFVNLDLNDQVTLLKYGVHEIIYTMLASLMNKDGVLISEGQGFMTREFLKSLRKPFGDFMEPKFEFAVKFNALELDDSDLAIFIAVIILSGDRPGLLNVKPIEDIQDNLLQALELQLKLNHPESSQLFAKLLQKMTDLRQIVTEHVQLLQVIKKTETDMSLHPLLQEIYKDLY

Assay [5] in a line: qHTS assay to identify small molecule phospholipidosis (PLD) inducers (AID 1259344; active means well fitted curve in the direction sought with a large enough effect; an effect the other way counts as inactive or inconclusive; further: potency means the concentration at half of the fitted maximal effect). An outline of the steps: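 After 4 h attachment on collagen I, HepG2 cells were dosed with compound alongside LipidTOX Red, kept 24 h at 37 C, fixed, and imaged for lamellar phospholipid pits.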
Assay [6] concerns the target Nuclear receptor subfamily 1 group I member 2 (Rattus norvegicus) (UniProt Q9R1A7). Put plainly: Rat pregnane X receptor (rPXR) activation by small molecules, qHTS assay (AID 1346983). Further: nearly all actives have a fitted effect of over 20% in size. Further: potency means the concentration at half of the fitted maximal effect. The conditions noted are these: rPXR luciferase reporter cells, One-Glo luminescence, 24 h; max activation: stronger effect = higher value. Summed up:
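Cell-based rPXR luciferase reporter assay, 2,000 cells per well, rested 5hr at 37 C before compound addition in DMSO, then 24 hr at 37 C. One-Glo reagent was added and luminescence read after 30 min at room temperature.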

Assay [7] deals with Nuclear receptor subfamily 1 group I member 2 (Homo sapiens) (UniProt O75469). Put plainly: Human pregnane X receptor (PXR) activation by small molecules, qHTS assay (AID 1346985). Further: nearly all actives have a fitted effect of over 40% in size. Further: potency means the concentration at half of the fitted maximal effect. Summed up: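 DPX-2 cells (HepG2 co-transfected with a PXR response element and a CYP3A4-promoter luciferase construct) were seeded at 2,000 per well, rested 5 hr at 37C, then exposed to DMSO-dissolved compounds for 24 hr. Activation was read as luciferase luminescence.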

Assay [8] shares this target. In words: CYP3A4 induction through human pregnane X receptor (PXR) by small molecules, qHTS assay (AID 1346984). Further: nearly all actives have a fitted effect of over 40% in size. Further: potency means the concentration at half of the fitted maximal effect. An outline of the steps:
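Quantitative HTS in DPX-2 cells, i.e. HepG2 transfected with PXR response element and CYP3A4-promoter luciferase. Compounds in DMSO incubated 24hr at 37C; then P450-Glo CYP3A4 substrate, 3uM final, 3hr; One-Glo luminescence.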

Inconclusive results are not listed. Unmarked numbers belong to inactive results. Calls of active or inactive are those of the source. Unless noted, the call rests on the fitted dose curve; in most records, active means well fitted curve in the direction sought with a large enough effect in the repeat runs; inconclusive means weak or mixed curves; inactive means no such curve, though single readings can be large; an effect the other way counts as inactive or inconclusive.
On the % scale 0 is the no-effect control and ±100 the full control effect.

Aryl hydrocarbon receptor (Homo sapiens), sequence (P35869 whole entry, looked up): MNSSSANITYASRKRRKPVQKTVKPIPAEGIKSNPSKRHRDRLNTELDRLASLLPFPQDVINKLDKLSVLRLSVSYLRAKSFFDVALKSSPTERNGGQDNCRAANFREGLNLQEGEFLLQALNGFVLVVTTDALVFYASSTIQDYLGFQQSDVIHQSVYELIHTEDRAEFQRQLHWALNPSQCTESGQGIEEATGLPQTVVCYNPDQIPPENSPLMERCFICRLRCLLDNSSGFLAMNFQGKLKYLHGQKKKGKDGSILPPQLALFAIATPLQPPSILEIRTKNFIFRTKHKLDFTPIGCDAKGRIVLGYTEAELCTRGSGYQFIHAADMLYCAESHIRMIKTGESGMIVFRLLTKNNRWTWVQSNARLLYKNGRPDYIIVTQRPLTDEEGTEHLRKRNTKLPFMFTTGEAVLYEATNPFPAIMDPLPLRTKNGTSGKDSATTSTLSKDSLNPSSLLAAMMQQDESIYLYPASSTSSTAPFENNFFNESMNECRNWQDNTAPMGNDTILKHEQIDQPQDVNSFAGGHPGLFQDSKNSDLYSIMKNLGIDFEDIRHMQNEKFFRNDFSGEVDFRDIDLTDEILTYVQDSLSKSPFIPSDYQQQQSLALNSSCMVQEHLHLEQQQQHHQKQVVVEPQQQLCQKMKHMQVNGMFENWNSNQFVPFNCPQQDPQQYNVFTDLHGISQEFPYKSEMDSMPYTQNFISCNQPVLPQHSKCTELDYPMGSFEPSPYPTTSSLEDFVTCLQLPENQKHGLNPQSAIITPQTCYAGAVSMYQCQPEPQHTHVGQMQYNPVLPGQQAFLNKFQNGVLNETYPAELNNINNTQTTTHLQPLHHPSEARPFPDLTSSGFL
Nuclear receptor subfamily 1 group I member 2 (Rattus norvegicus), sequence (Q9R1A7 whole entry, looked up): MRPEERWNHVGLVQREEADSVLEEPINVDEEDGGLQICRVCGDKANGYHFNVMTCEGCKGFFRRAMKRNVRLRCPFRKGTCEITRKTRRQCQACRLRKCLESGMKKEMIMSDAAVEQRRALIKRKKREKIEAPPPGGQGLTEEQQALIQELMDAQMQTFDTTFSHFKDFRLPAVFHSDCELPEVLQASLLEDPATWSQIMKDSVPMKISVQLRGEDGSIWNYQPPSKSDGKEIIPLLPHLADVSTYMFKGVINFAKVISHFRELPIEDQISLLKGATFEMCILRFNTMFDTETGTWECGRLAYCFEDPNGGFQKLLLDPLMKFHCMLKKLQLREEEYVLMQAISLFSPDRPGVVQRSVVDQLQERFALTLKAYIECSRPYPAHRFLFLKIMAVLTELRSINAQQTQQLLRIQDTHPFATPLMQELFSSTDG

In the case of `CCOC(=O)C1=C[C@@H](OC(CC)CC)[C@H](NC(C)=O)[C@@H](N)C1`, the Potency entry in assay [1], in assay [2], in assay [3], in assay [4], in assay [5] and in assay [7] was “inactive” each time. The max activation in assay [6] is -4.38%.

On to `OC[C@H]1OC([S-])[C@H](O)[C@@H](O)[C@@H]1O.[Au+]` (stereo partly drawn), for which the Potency result in assay [1], in assay [2], in assay [3], in assay [5], in assay [8] and in assay [7] was “inactive” throughout.

Regarding `COc1ccc2c(=O)c(C)c(-c3ccccc3)oc2c1CN(C)C`, the Potency result in assay [1], in assay [3], in assay [4] and in assay [5] was “inactive” throughout. Besides, the Potency in assay [2] is 11.9 µM (active). In assay [6], the max activation is -1.96%.

With `CCC(=O)OCC(=O)[C@@]1(OC(=O)CC)[C@H](C)C[C@H]2[C@H]3[C@H]([C@@H](O)C[C@@]21C)[C@@]1(C)C=CC(=O)C=C1C[C@H]3Cl`, the Potency result in assay [1], in assay [2], in assay [3], in assay [4], in assay [5] and in assay [7] was “inactive” each time. In addition, the Potency in assay [6] is 3.98 µM (active).

As for `COc1cc([C@@H]2c3cc4c(cc3C(O[C@@H]3O[C@@H]5COC(c6cccs6)O[C@H]5[C@H](O)[C@H]3O)C3COC(=O)[C@@H]32)OCO4)cc(OC)c1O` (stereo partly drawn), the Potency entry in assay [2], in assay [3] and in assay [5] was “inactive” each time. Moreover, the Potency was 28.2 µM (active) in assay [6] and 10 µM (active) in assay [7].

In the case of `CSc1nc2cc(Oc3cccc(Cl)c3Cl)c(Cl)cc2[nH]1`, the Potency result in assay [1], in assay [3], in assay [4], in assay [5] and in assay [8] was “inactive” throughout. Also, in assay [6], the max activation is -0.842%.

Turning to `COc1ccc2c(c1)N(C[C@H](C)CN(C)C)c1ccccc1S2`, the Potency entry in assay [2] and in assay [4] was “inactive” throughout. Further, in assay [5], the Potency is 8.91 µM (active). Also, the max activation in assay [6] was -5.19%.

As to `CCC[C@@H]1C[C@@H](C(=O)N[C@@H]([C@H]2O[C@H](SC)[C@H](O)[C@@H](O)[C@H]2O)[C@H](C)Cl)N(C)C1`, the Potency result in assay [1], in assay [2], in assay [3], in assay [4], in assay [5] and in assay [7] was “inactive” each time. Also, the max activation in assay [6] was 7.71%.

Regarding `CCOC(=O)Oc1c(OC)cc(C(=O)O[C@@H]2C[C@@H]3CN4CCc5c([nH]c6cc(OC)ccc56)[C@H]4C[C@@H]3[C@H](C(=O)OC)[C@H]2OC)cc1OC`, the Potency result in assay [3] and in assay [5] was “inactive” in each case. Also, in assay [6], the max activation is -0.121%.

On to `CC1(C)C(\C=C/C=C\C=C/C=C2/N(CCCCS(=O)(=O)O)c3ccc4ccccc4c3C2(C)C)=[N+](CCCCS(=O)(=O)[O-])c2ccc3ccccc3c21`, for which the Potency entry in assay [2], in assay [4], in assay [5], in assay [8] and in assay [7] was “inactive” in each case.

For the compound `CO/N=C(\C(=O)N[C@@H]1C(=O)N2C(C(=O)O)=C(CSC(=O)c3ccco3)CS[C@H]12)c1csc(N)n1`, the Potency entry in assay [1], in assay [2], in assay [3], in assay [4], in assay [5] and in assay [8] was “inactive” each time. Moreover, in assay [7], the Potency entry is “inactive”.

Consider `OC[C@H]1O[C@@H](O[C@H]2[C@H](O)[C@@H](O)[C@H](O)O[C@@H]2CO)[C@H](O)[C@@H](O)[C@@H]1O`, for which the Potency result in assay [1], in assay [3], in assay [4], in assay [5], in assay [8] and in assay [7] was “inactive” throughout.

As for `CC(=O)O[C@H]1C(=O)[C@@]2(C)[C@H]([C@H](OC(=O)c3ccccc3)[C@]3(O)C[C@H](OC(=O)[C@H](O)[C@@H](NC(=O)c4ccccc4)c4ccccc4)C(C)=C1C3(C)C)[C@]1(OC(C)=O)CO[C@@H]1C[C@@H]2O`, the Potency in assay [1] was 6.68 µM (active); in assay [8] it was 6.31 µM (active); in assay [7], 15.8 µM (active). Besides, the Potency entry in assay [2], in assay [4] and in assay [5] was “inactive” throughout.

Consider `C[C@H](N)C(=O)N[C@@H](C)P(=O)(O)O`, for which the Potency result in assay [1], in assay [2], in assay [3], in assay [4], in assay [5] and in assay [8] was “inactive” throughout. Also, the Potency result in assay [7] is “inactive”.

With `NC(N)=NCC1COc2ccccc2O1` (stereo not drawn), the Potency result in assay [1], in assay [3], in assay [4], in assay [5], in assay [8] and in assay [7] was “inactive” throughout.

For `C[C@@](Cc1ccc(O)c(O)c1)(NN)C(=O)O`, the Potency result in assay [1], in assay [2], in assay [3], in assay [4], in assay [5] and in assay [8] was “inactive” throughout. Moreover, in assay [7], the Potency entry was “inactive”.

Take `COC(=O)CC[C@H](N)C(=O)O`: the Potency entry in assay [1], in assay [2], in assay [3], in assay [4], in assay [5] and in assay [8] was “inactive” throughout. The Potency result in assay [7] was “inactive”.

As for `CN[C@H]1CCc2cc(OC)c(OC)c(OC)c2-c2ccc(OC)c(=O)cc21`, the Potency entry in assay [1], in assay [4], in assay [5] and in assay [8] was “inactive” in each case. Further, the Potency in assay [7] is 1 µM (active).

`CC(C(=O)O)c1ccc(N2Cc3ccccc3C2=O)cc1` (stereo not drawn): the Potency result in assay [1], in assay [3], in assay [4], in assay [5], in assay [8] and in assay [7] was “inactive” in each case. Further, the Potency in assay [2] was 0.0596 µM (active).

`CO[C@H]1C[C@@H]2CC[C@@H](C)[C@@](O)(O2)C(=O)C(=O)N2CCCC[C@H]2C(=O)O[C@H]([C@H](C)C[C@@H]2CC[C@@H](OC(=O)C(C)(CO)CO)[C@H](OC)C2)CC(=O)[C@H](C)/C=C(\C)[C@@H](O)[C@@H](OC)C(=O)[C@H](C)C[C@H](C)/C=C/C=C/C=C/1C`: the Potency entry in assay [1], in assay [2], in assay [3], in assay [4], in assay [5] and in assay [8] was “inactive” each time. The Potency entry in assay [7] was “inactive”.

For `O=C(O)COc1ccc(CCNS(=O)(=O)c2ccccc2)s1`, the Potency entry in assay [1], in assay [2], in assay [3], in assay [4], in assay [5] and in assay [8] was “inactive” throughout. Further, the Potency entry in assay [7] is “inactive”.
